Screens from PubChem BioAssay.
Sampled rows, rich in hits. Any-hit rate of the full collection: about 4.7%.
TROY NFkB inh: TROY signaling inhibition; Q293 LMP1-TROYcd NF-kB luciferase reporter, 4 h; 0.98% of 360,000 active; AID 1347056; inhibition, % at 10 µM;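 active means compounds whose plate-normalised and pattern-corrected inhibition of the luciferase reporter signal at the single screening dose is 50% or more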
TWEAK Fn14 block: TWEAK-Fn14 signaling inhibition; TWEAK-stimulated Fn14 reporter cells, luciferase luminescence, 8 h; inhibition, % at 10 µM; 2% of 360,000 active; AID 1159606; in the data active means inhibition above about 50%
LMP1 NFkB inh: reduces LMP1-driven NF-kappaB luciferase signal | 0.69% of 350,000 active | LMP1-induced NF-kappaB luciferase reporter cells, luminescence | inhibition, % at 12.5 µM; in the data active means inhibition above about 41%; inconclusive means no clear call, values can overlap the other calls
HSF-1 act: increases HSF-1 driven luciferase reporter signal. activation, % at 9 µM. 1.7% of 300,000 active. AID 504408. NIH3T3-HGL HSF-1 luciferase reporter, MG132, 8 h; 100% = twice DMSO control signal;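 active means mean replicate activation of at least 50% with a set share of replicates each reaching 50%; inconclusive means only one of those two conditions met; inactive means mean below 50% and too few replicates reaching it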
HSP90 refold inh: inhibitors of HSP90 luciferase refolding in rabbit reticulocyte lysate; luciferase refolding luminescence, 3 h; inhibition, % at 5.6 µM; 0.91% of 290,000 active; AID 1789;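 active means inhibition above the screen-wide mean plus 3 SD, computed separately per campaign, cut at about 16% in these data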;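 further: inhibitors lower the luminescence because luciferase stays unfolded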
HSF1 inhib: HSF1 inhibition; AID 2098; NIH3T3-HGL HSE-luciferase, MG132-induced, luminescence 8 h; stronger effect = lower value; activity change, negative = inhibition, % at 7.5 µM (by protocol); 0.77% of 300,000 active;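 active means more than half of replicate wells show activity change below -50%, luminescence cut by over half; inconclusive means some wells, but at most half, below -50%; inactive means no replicate well below -50%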;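 further: luciferase reports HSF-1 transcriptional activity via heat shock element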
HSP90 confirm: HSP90 inhibition, confirmation assay; 64% of 2,300 active; shares compounds with HSP90 refold inh; inhibition, % at 5.9 µM; rabbit reticulocyte lysate, luciferase refolding luminescence, 3 h; in the data active means inhibition above about 18%
luciferase ctr: counter-screen for HSP90 inhibitors: inhibitors of firefly luciferase. shares compounds with HSP90 refold inh. purified native firefly luciferase, luminescence. inhibition, % at 5.9 µM. 48% of 2,300 active;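 active means inhibition above the mean inhibition of all tested sample wells plus 3 SD, cut at about 10% in these data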
Target sequence (P08659 whole entry, looked up): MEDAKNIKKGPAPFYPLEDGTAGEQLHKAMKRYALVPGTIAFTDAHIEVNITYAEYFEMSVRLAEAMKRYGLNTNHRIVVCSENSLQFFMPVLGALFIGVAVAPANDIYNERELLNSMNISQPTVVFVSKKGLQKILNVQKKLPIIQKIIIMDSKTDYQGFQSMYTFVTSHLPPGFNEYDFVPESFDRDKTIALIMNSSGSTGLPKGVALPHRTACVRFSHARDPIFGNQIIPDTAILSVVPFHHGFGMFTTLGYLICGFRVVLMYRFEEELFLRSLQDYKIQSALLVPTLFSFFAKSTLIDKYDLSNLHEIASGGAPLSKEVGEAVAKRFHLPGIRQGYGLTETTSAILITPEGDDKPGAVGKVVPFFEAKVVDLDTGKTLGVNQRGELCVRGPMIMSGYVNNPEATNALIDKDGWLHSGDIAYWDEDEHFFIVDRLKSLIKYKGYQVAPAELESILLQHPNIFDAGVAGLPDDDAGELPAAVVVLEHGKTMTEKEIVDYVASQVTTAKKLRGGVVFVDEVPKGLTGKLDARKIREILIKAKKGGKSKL
Large screens that a line does not name were inactive (follow-up assays come after a bar, where shown).

C/C(=N\Nc1ccc(C(=O)O)cc1)c1ccc(-n2ccnc2)cc1	HSP90 refold inh 18 | HSP90 confirm inactive | luciferase ctr inactive
Cc1cccc(NC(=O)CCc2c(C)nn(-c3ccc(N4CCOCC4)nn3)c2C)c1	none
Cc1cc2nc(-c3nnnn3C3CCCCC3)c(=O)[nH]c2cc1C	none (no result: LMP1 NFkB inh, HSF-1 act, HSP90 refold inh, HSF1 inhib)
O=C1/C(=C\c2cccnc2)Sc2ccccc21	none
Cc1ccc(C)c(Nc2nc(N)c3ccccc3n2)c1	HSP90 refold inh 17 | HSP90 confirm 23 | luciferase ctr inactive
COCCNc1nc2cc(-c3cccc(Cl)c3)sc2c(=O)n1C	none (no result: LMP1 NFkB inh, HSF-1 act, HSP90 refold inh, HSF1 inhib)
CC1CCN(S(=O)(=O)c2ccc3c(c2)C(Cl)(Cl)C(=O)N3)CC1	none (no result: HSF-1 act, HSP90 refold inh, HSF1 inhib)
Cc1cc(C)n2nc(CNS(=O)(=O)c3ccc(C(C)(C)C)cc3)nc2n1	none (no result: LMP1 NFkB inh, HSF-1 act, HSP90 refold inh, HSF1 inhib)
Cc1cc2ccccc2n1CCNC(=O)c1ccc(Br)o1	HSP90 refold inh 17 | HSP90 confirm inactive | luciferase ctr inactive
C[C@]12CCC(=O)C=C1CC[C@@H]1[C@@H]2CC[C@@]2(C)[C@H]1CC[C@]2(O)C(=O)CO	none
CCN(CC)c1ncnc2c1ncn2[C@H]1CN(Cc2ccncc2)C[C@@H](CO)O1	none (no result: LMP1 NFkB inh, HSF-1 act, HSP90 refold inh, HSF1 inhib)
Cc1occc1C(=O)N/N=C/c1ccc(N(C)C)cc1	TWEAK Fn14 block 72, HSF-1 act inconclusive, HSP90 refold inh 20 | HSP90 confirm 60 | luciferase ctr 50
O=[N+]([O-])c1ccc(/C=C/c2ccc3ccccc3n2)cc1	TROY NFkB inh 55, TWEAK Fn14 block 60, HSF-1 act inconclusive, HSP90 refold inh 21 | HSP90 confirm 66 | luciferase ctr 54
N#CCc1c(C#N)c(N)nc(N2CCN(C=O)CC2)c1C#N	none
CC(C)C[C@H]1CN(CCCC[C@@H]2CNC(=O)C(=O)N2Cc2ccccc2)C(=O)C(=O)N1Cc1ccccc1	none (no result: LMP1 NFkB inh, HSF-1 act, HSP90 refold inh, HSF1 inhib)
COc1cc(/C(C)=N/Nc2ccc(C(=O)O)cc2)cc(OC)c1OC	HSP90 refold inh 25 | HSP90 confirm 43 | luciferase ctr 34
N/C(=N\OC(=O)c1cccc(Cl)c1)c1ccccn1	TROY NFkB inh 68, TWEAK Fn14 block 92, HSP90 refold inh 34 | HSP90 confirm 31 | luciferase ctr 76
CN1C(C(=O)NCc2ccco2)=CC(c2ccc(F)cc2)=NS1(=O)=O	HSP90 refold inh 55.6 | HSP90 confirm inactive | luciferase ctr inactive
O=C(Nc1ccc2c(c1)OCO2)c1ccc2sc([C@H]3C[C@H](O)[C@@H](CO)O3)nc2c1	none (no result: LMP1 NFkB inh, HSF-1 act, HSP90 refold inh, HSF1 inhib)
CCOC(=O)c1cn2nc(Oc3ccccc3)ccc2n1	none
CC1=Nc2cccc3cccc(c23)N1C	none
COc1cccc(Cn2cccc(NC(=O)NCc3ccccc3)c2=O)c1	HSP90 refold inh 18 | HSP90 confirm inactive | luciferase ctr inactive
COc1ccc(C(N)c2csc(Nc3ccc(C(F)(F)F)cn3)n2)cc1 (stereo not given)	none (no result: LMP1 NFkB inh, HSF-1 act, HSP90 refold inh, HSF1 inhib)
COCCNC(=S)N(C)[C@H]1C[C@H]2c3cc(N4CCN(C)CC4)ccc3CCN2C(=O)[C@H]1[C@H](C)O	none (no result: HSF-1 act, HSP90 refold inh, HSF1 inhib)
O=c1oc2ccc(Cl)cc2nc1/C=C(\O)c1cccs1	HSF-1 act 52, HSP90 refold inh 63 | HSP90 confirm 79 | luciferase ctr inactive
CN(C)c1ccc(-c2ccnc3c2CC(C)(C(=O)NCC2CC2)O3)cc1 (stereo not given)	none (no result: LMP1 NFkB inh, HSF-1 act, HSP90 refold inh, HSF1 inhib)
COCCNS(=O)(=O)c1cc(OC)c(Cl)cc1Cl	HSP90 refold inh 17 (no result: TROY NFkB inh, TWEAK Fn14 block, LMP1 NFkB inh) | HSP90 confirm inactive | luciferase ctr inactive
O=C(Nc1nc2ccccc2[nH]1)c1cccc(F)c1	HSP90 refold inh 26 | HSP90 confirm 30 | luciferase ctr 12
Cc1ccc(NC(=O)c2ccc3ncsc3c2)cc1S(=O)(=O)N(C)C	HSP90 refold inh 18.6 (no result: TROY NFkB inh, TWEAK Fn14 block, LMP1 NFkB inh) | HSP90 confirm 23.8 | luciferase ctr 19.6
CCC(CC)C(=O)N(C)c1c(C)nc2c(OCC3CCCCC3)cccn12	none (no result: LMP1 NFkB inh, HSF-1 act, HSP90 refold inh, HSF1 inhib)
CN=Cc1sc2ccccc2c1O	HSP90 refold inh 34.0 | HSP90 confirm inactive | luciferase ctr inactive
O=C(CCc1ccccc1)NC1(Cc2ccccc2)CCN(CCc2cccs2)C1=O (stereo not given)	none (no result: HSF-1 act, HSP90 refold inh, HSF1 inhib)
CCOC(=O)c1ccc(O)c(-n2cc3c(c2-c2ccccc2)c(=O)n(C)c(=O)n3C)c1	none (no result: LMP1 NFkB inh, HSF-1 act, HSP90 refold inh, HSF1 inhib)
CC1=C(C(=O)N(C(C)C)C(C)C)CC(CC(=O)NCCc2ccccn2)C(=O)N1CCCN1CCCC1=O (stereo not given)	none (no result: LMP1 NFkB inh, HSF-1 act, HSP90 refold inh, HSF1 inhib)
Cc1cc2ccccc2n1CCNC(=O)c1ccccc1	HSP90 refold inh 40 | HSP90 confirm 51 | luciferase ctr inactive
c1ccc(-c2noc(-c3ccc4ccccc4c3)n2)nc1	TROY NFkB inh 86, TWEAK Fn14 block 105, LMP1 NFkB inh 82, HSP90 refold inh 78, HSF1 inhib -78 | HSP90 confirm 97 | luciferase ctr 92
Cc1ccc(CSc2ncn(-c3ccccc3)n2)cc1	none
O=C(NNc1nc2ccccc2o1)c1ccccc1	HSP90 refold inh 20.3 (no result: LMP1 NFkB inh) | HSP90 confirm 27.8 | luciferase ctr 19.8
CC(C)C(N)c1csc(NC(=O)Nc2cccc(Cl)c2)n1 (stereo not given)	none (no result: LMP1 NFkB inh, HSF-1 act, HSP90 refold inh, HSF1 inhib)
Cc1cc(C(=O)Cn2nnc3ccccc3c2=O)c(C)n1Cc1cccs1	HSP90 refold inh 34.5 | HSP90 confirm 52.7 | luciferase ctr 45.0
O=S(=O)(O)c1cccc(N=Nc2c(O)ccc3ccccc23)c1	HSP90 refold inh 33 | HSP90 confirm 34 | luciferase ctr inactive
O=C(CC(Nc1ccc(Cl)cc1Cl)C(=O)O)c1ccccc1 (stereo not given)	TROY NFkB inh 87, TWEAK Fn14 block 95, HSP90 refold inh 25, HSF1 inhib -89 | HSP90 confirm 76 | luciferase ctr 74
O=c1c(O)c(-c2ccc(O)cc2)oc2cc(O)cc(O)c12	none (no result: HSP90 refold inh)
COc1ccc(C2NC(=S)NC3=C2N2CCC3CC2)cc1 (stereo not given)	none
CCOC(=O)C1CCN(Cc2ccc(OC)c(C)c2OC)CC1	none
CC1(C(=O)NS(=O)(=O)c2ccc(F)cc2F)CCN1C(=O)Cc1cccc2ccccc12 (stereo not given)	none (no result: LMP1 NFkB inh, HSF-1 act, HSP90 refold inh, HSF1 inhib)
Brc1ccc(-c2ncc3ccccn23)cc1	HSP90 refold inh 27 (no result: HSF-1 act, HSF1 inhib) | HSP90 confirm inactive | luciferase ctr inactive
COc1cccc(/C=C2\SC(=O)NC2=O)c1OCc1ccc(C(=O)O)cc1	HSP90 refold inh 23 | HSP90 confirm inactive | luciferase ctr inactive
Cc1ccc(Cl)cc1Nc1nc(-c2sc(NC(=O)c3cccc(Cl)c3)nc2C)cs1	HSP90 refold inh 65 (no result: TROY NFkB inh, TWEAK Fn14 block, LMP1 NFkB inh) | HSP90 confirm 44 | luciferase ctr inactive
